Measured values reported in PubChem BioAssay (NCI).
This is part of a sample that, as a whole, favours compounds with a hit. Of some 83,000 tested, about 20% had one in any assay.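 Single-dose data. Exposure time 48 hours. Values below 10 considered active.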 Values without a mark were called inactive. Active and inactive are the calls of the source.

How the values were obtained:
Experiment in all cases: NCI-60 one-dose screen, 48 h (100 = growth as untreated, 0 = no growth, -100 = all killed)
Conditions in all cases: 10 µM unless noted
SR leukemia = test system: SR leukemia
RPMI-8226 leukemia = test system: RPMI-8226 leukemia
OVCAR-8 ovarian = test system: OVCAR-8 ovarian
OVCAR-5 ovarian = test system: OVCAR-5 ovarian
OVCAR-4 ovarian = test system: OVCAR-4 ovarian
SK-OV-3 ovarian = test system: SK-OV-3 ovarian
IGROV1 ovarian = test system: IGROV1 ovarian
OVCAR-3 ovarian = test system: OVCAR-3 ovarian
HS 578T breast = test system: HS 578T breast
NCI/ADR-RES ovarian = test system: NCI/ADR-RES ovarian
T-47D breast = test system: T-47D breast
BT-549 breast = test system: BT-549 breast
MDA-MB-435 melanoma = test system: MDA-MB-435 melanoma
SW-620 colon = test system: SW-620 colon
MCF7 breast = test system: MCF7 breast
HCT-116 colon = test system: HCT-116 colon
HCC-2998 colon = test system: HCC-2998 colon
KM12 colon = test system: KM12 colon

SMILES	growth (SR leukemia)	growth (RPMI-8226 leukemia)	growth (OVCAR-8 ovarian)	growth (OVCAR-5 ovarian)	growth (OVCAR-4 ovarian)	growth (SK-OV-3 ovarian)	growth (IGROV1 ovarian)	growth (OVCAR-3 ovarian)	growth (HS 578T breast)	growth (NCI/ADR-RES ovarian)	growth (T-47D breast)	growth (BT-549 breast)	growth (MDA-MB-435 melanoma)	growth (SW-620 colon)	growth (MCF7 breast)	growth (HCT-116 colon)	growth (HCC-2998 colon)	growth (KM12 colon)
CNC(=O)c1cc(Cn2nc(C)c(NC(=O)Nc3ccc(Cl)c(C(F)(F)F)c3)c2C)ccn1	91.9%	94.9%	97%	99.7%	87.1%	95.2%	109%	109%	97.1%	98.8%	85%	98.6%	100%	111%	93.8%	86.7%	105%	106%
COc1cccc(/C=N/NC(=O)c2cnn3c2NC(c2ccccc2)C3)c1Oc1ccccc1 (stereo not drawn)	43.1%	100%	89%	97.4%	98.9%	90.8%	78.4%	42%	93.4%	87.9%	79.8%	65.7%	1.99% (active)	65.6%	47.7%	55.6%	91%	51.8%
Cc1ccccc1NS(=O)(=O)c1cccc(C(=O)Nc2ccc(Br)cc2)c1	45.2% [25 µM]	33.6% [25 µM]	40.5% [25 µM]	76.7% [25 µM]	36.5% [25 µM]	46.3% [25 µM]	40.5% [25 µM]	47.3% [25 µM]	59.1% [25 µM]	19.1% [25 µM]	25.8% [25 µM]	31.2% [25 µM]	28.3% [25 µM]	58.8% [25 µM]	30% [25 µM]	30.5% [25 µM]	67.3% [25 µM]	37.1% [25 µM]
CC1=C(C(=O)/C=C/c2c[nH]c3ccccc23)C(c2ccccc2)NC(=S)N1 (stereo not drawn)	88.8%	101%	101%	96.7%	101%	95.4%	76.8%	98.5%	95.9%	97.1%	98.6%	107%	97.4%	91.7%	95.4%	93.3%	108%	106%
COc1cc2cc(CN3CCN(c4nccc(-c5ccc6ccccc6c5)n4)CC3)c(=O)[nH]c2cc1OC	-23.1% (active)	61.2%	28.9%	102%	53.4%	99.6%	92%	39%	95.4%	85.9%	81.5%	95.6%	91.1%	-55% (active)	42.8%	-25.4% (active)	101%	83.4%
Cc1ccc(NC(=O)Cc2ccc(/C=C/C(=O)c3ncc[nH]3)cc2)cc1	7.24% (active)	-11.4% (active)	8.42% (active)	64.2%	58%	84.4%	57.6%	15.3%	42.9%	38.3%	38.9%	48.9%	28.7%	11.7%	14.5%	8.97% (active)	98%	11.3%
N#C/C(=C\c1ccc([N+](=O)[O-])s1)c1nc2cc(Cl)ccc2s1	-0.613% (active)	-13.4% (active)	3.27% (active)	63.6%	13.4%	65.1%	-16.2% (active)	20.9%	77.6%	-5.71% (active)	58.7%	-6.72% (active)	29.6%	1.39% (active)	4.17% (active)	-36.4% (active)	14.9%	81.4%
CCOc1ccc(Nc2nc(-c3ccc4c(c3)NC(=O)CO4)cs2)cc1	64.6%	28%	62.8%	92.8%	25%	100%	94.3%	73.7%	107%	14.4%	24.6%	47%	30.7%	82.5%	38.1%	40.7%	86%	67.9%
Fc1ccc(-c2cn3c(nc4ccccc43)c(-c3ccccc3)n2)cc1	91.5%	111%	73.7%	111%	67.1%	105%	81.8%	111%	76.7%	89.3%	86.2%	105%	98%	95.8%	92.8%	89.1%	98.9%	92.1%
OC(c1ccc(F)c(C(F)(F)F)c1)c1cnccc1NC1CCCCC1 (stereo not drawn)	16.6%	16.9%	81.8%	85.3%	64.8%	103%	70%	72.3%	77.3%	74.7%	41.5%	90.5%	78.5%	58.3%	58.4%	36.4%	-51% (active)	70.6%
COc1ccc(C(=O)c2nc3ccccc3n2CC(=O)c2ccc(F)cc2)cc1	41.8%	81.8%	89.5%	82.5%	73.8%	116%	86.6%	84.1%	103%	58.3%	91.6%	93.2%	-16.4% (active)	46%	62.9%	89.5%	65.3%	56.2%
